Assay outcomes from PubChem.
Only some compounds are listed: those with a hit (about 7.3% of all), similar ones and a draw of the others.
AmpC inh no detg = inhibitors of E. coli AmpC beta-lactamase without detergent. AID 485341. P00811. AmpC nitrocefin hydrolysis, absorbance 480 nm, 0.0001% Triton. 0.52% of 330,000 active. Potency, µM (series often up to 57.1 µM), without a hit: at the top dose activity change, negative = inhibition, usual class: inhibitors;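 further: potency means the concentration at half of the fitted maximal effect; plate controls were no compound for no effect and no enzyme for full effect; nearly all actives have a fitted effect of over 20% in size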
Target sequence (P00811 whole entry, looked up): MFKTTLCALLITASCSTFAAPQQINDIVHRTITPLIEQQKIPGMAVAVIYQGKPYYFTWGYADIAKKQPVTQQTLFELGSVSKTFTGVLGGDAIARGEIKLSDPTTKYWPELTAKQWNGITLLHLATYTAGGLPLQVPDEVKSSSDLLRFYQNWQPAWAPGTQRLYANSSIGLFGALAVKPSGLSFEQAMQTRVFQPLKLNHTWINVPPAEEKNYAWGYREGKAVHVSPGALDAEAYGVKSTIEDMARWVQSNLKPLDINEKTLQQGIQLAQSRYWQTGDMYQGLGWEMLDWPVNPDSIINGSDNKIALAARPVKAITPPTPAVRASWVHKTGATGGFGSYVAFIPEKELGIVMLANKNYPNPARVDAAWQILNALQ
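20 mM phosphate pH 7.0 + 0.01% (detergent screen) or 0.0001% Triton X-100; 5.3 nM AmpC reagent; cpd preinc 15 min RT; nitrocefin (800 uM stock) to start; A480 q20 s × 4 min; Activity was normalised to no-enzyme and no-compound control wells.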
AmpC detergent = blocks E. coli AmpC beta-lactamase in detergent assay; AmpC hydrolysis of nitrocefin, absorbance 480 nm, 0.01% Triton; P00811; Potency, µM (top dose mostly 114 µM), for the others: top-dose activity change, negative = inhibition, actives largely listed as inhibitors; 0.041% of 370,000 active; AID 485294;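 further: potency means the concentration at half of the fitted maximal effect; 0% = no-compound wells and -100% = no-enzyme wells; nearly all actives have a fitted effect of over 25% in size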
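AmpC (5.3 nM in the dispensed reagent) in 20 mM phosphate pH 7.0 with 0.01% (detergent screen) or 0.0001% Triton X-100 was preincubated with compounds for 15 min at room temperature. Nitrocefin was then added from an 800 uM solution, and hydrolysis was followed at 480 nm.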
HCMV inh = blocks human cytomegalovirus replication. HFF cells, HCMV-luciferase reporter, 72 h; active compounds read low. activity change, negative = inhibition, % at 57.5 µM. 4.5% of 410,000 active; in the data active means activity change below about -60%; inconclusive means no clear call, values can overlap the other calls; inactive means above about -39%
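After 16 h attachment at 37C, HFF cells received test compound and HCMV-luciferase (1 PFU/cell); reporter luminescence read 72 h later, data normalized against buffer-only and known inhibitor Salinomycin.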
HCV inh = inhibitors of hepatitis C virus infection; Huh7.5.1 HCVcc-Cre infection, luciferase reporter, 44 h; Potency, µM (titrated, usually from 41.8 µM), for the others: at the top dose activity change, negative = inhibition, actives largely listed as inhibitors; 3.4% of 340,000 active; AID 651820; further: potency means the concentration at half of the fitted maximal effect
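Compounds are dispensed onto cells plated 4 h earlier at 1,000 per well, with HCVcc-Cre virus (about 0.5 moi) added next. Following 44 h of culture, luminescent signal is measured for 15 sec after 15 min with substrate at room temperature.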
FMDV inh = foot and mouth disease virus antiviral activity; Potency, µM (top dose mostly 57.9 µM), without a hit: at the top dose activity change, negative = inhibition, most hits filed as inhibitors; FMDV antiviral cell-based qHTS; 1.2% of 410,000 active; calls by dose curve; tested in HEK293T cells; further: read-out not given here; potency means the concentration at half of the fitted maximal effect; nearly all actives have a fitted effect of over 45% in size
* hit, by the source's call; u = inconclusive; x = no result shown; [ ] = dose if it differs, or a comment. Unless noted, the call rests on the fitted dose curve; in most records, active means well fitted curve in the direction sought with a large enough effect; inconclusive means small, poorly fitted or top-dose-only effect, or another doubt; inactive means no such curve, though single readings can be large; an effect the other way counts as inactive or inconclusive. Unless noted, on the % scale 0 is the no-effect control and ±100 the full control effect.

SMILES	AmpC inh no detg	AmpC detergent	HCMV inh	HCV inh	FMDV inh
COc1ccccc1/C=C/C(=O)c1c2c(c(C)[nH]c1=O)CCCC2	-18.7%	-7.3%	-108.5*	x	u
COc1cc(/C=N/NC(=O)C23CC4CC(CC(C4)C2)C3)cc(Br)c1O	28.2µM*	1.9%	4.4	14.1%	-3.9%
O=C(c1ccco1)N1CCCC(N2CCN(c3cccc(C(F)(F)F)c3)CC2)C1 (stereo unspecified)	166.6%	4.9%	24.5	22.4µM*	-26.3%
CCc1ccc(NC(=O)NNC(=O)c2cc3ccccc3cc2O)cc1	-53.1%	5.5%	0.1	3.3%	17.1%
C[C@@H]1CN([C@H](C)CO)C(=O)c2c(c3ccccc3n2C)-c2ccccc2CO[C@H]1CN(C)Cc1ccc(C(F)(F)F)cc1	x	x	-106.5*	x	u
CC(=O)Nc1ccc(-c2cn3cc(C)ccc3n2)cc1	-34.2%	-6.1%	86.0	13.0%	-16.5%
O=C(COC(=O)c1ccc(S(=O)(=O)N2CCCCC2)cc1)NCc1ccccc1	-21.0%	x	-4.5	29.8%	-17.9%
COC(=O)C1=C(CS(=O)(=O)c2ccc(Cl)cc2)NC(=O)NC1c1ccc(O)cc1 (stereo unspecified)	-37.8%	-10.6%	-14.5	13.2%	-7.5%
O=C(NCc1ccncc1)c1nc(-c2ccc(C(F)(F)F)cc2)no1	-4.2%	-4.0%	-79.1*	u	u
COc1cc(/C=N/NC(=O)c2ccc3c(c2)OCCO3)cc(Br)c1O	-24.8%	-13.9%	22.3	-4.9%	26.1%
CNc1ccccc1C(C)(C)c1cc(-c2cccc(OC)c2)no1	u	-3.0%	-82.7*	u	u
C=CCn1c(/N=C/c2ccc(OC)cc2)nc2ccccc21	-10.0%	5.2%	x	11.9%	21.8%
Cc1nc2nc(SCC(=O)NCCCN3CCCC(C)C3)nn2c(C)c1Cc1ccccc1Cl (stereo unspecified)	58.8%	3.5%	0.0	11.2µM*	-22.8%
CCc1noc(C)c1C(=O)Nc1nc(-c2ccc(NC(C)=O)cc2)cs1	-12.6%	-6.8%	-33.8	10µM*	22.4µM*
CCCN(C(=O)c1ccc(N2CCCC2=O)cc1)C1CCS(=O)(=O)C1 (stereo unspecified)	-18.4%	-0.2%	16.2	8.3%	-15.4%
COCCN(C(=O)CCl)C(C(=O)NC1CCCCC1)c1ccccc1C (stereo unspecified)	-15.5%	-1.3%	-97.5*	u	20µM*
Cc1ccc(NC(=O)CSc2nc(=O)n(Cc3ccccn3)c3c2CCC3)cc1F	x	-2.4%	-35.8	x	-24.2%
COC(=O)c1[nH]c2cc(OC)ccc2c1NC(=O)CCN1CCN(c2cccc(C)c2C)CC1	156.4%	u	7.8	6.31µM*	39.8µM*
Fc1ccc(NC(=S)Nc2cccc(Cl)c2)cc1	-16.5%	2.0%	-73.1*	u	41.0%
Oc1ccc(Nc2ccnc3cc(Cl)ccc23)cc1	-31.1%	8.2%	-11.7	-1.5%	23.8%
COc1ccc(C(=O)/C=C/C(=O)N(CC(=O)NCCC(C)C)Cc2cccs2)c(O)c1	55.7%	0.8%	-99.8*	11.2µM*	3.55µM*
COc1ccccc1-c1ccc(SCc2ccc([N+](=O)[O-])cc2)nn1	-32.1%	u	-68.1*	u	-14.0%
O=C(O)c1ccc(CSCc2ccccc2)o1	x	x	-84.7*	x	-13.0%
CCCCc1ccc(S(=O)(=O)NCCc2ccncc2)cc1	-7.4%	u	-63.0*	11.2µM*	-4.0%
O=C(NC(c1ccccc1)c1ccc2ccccc2n1)C1CCN(CCOc2ccc(Cl)cc2)CC1 (stereo unspecified)	x	x	-10.7	x	31.6µM*
SMILES	AmpC inh no detg	AmpC detergent	HCMV inh	HCV inh	FMDV inh
Nc1cccc2c(O)cccc12	x	x	-102.1*	21.8%	-3.6%
Oc1cccc2ccc(Nc3ccccn3)nc12	-14.0%	-7.6%	-103.3*	1.12µM*	0.0%
CC1(c2ccccc2)NC(=O)N(CC(=O)Nc2cc(S(=O)(=O)N3CCOCC3)ccc2Cl)C1=O (stereo unspecified)	26.5%	-10.5%	u	2.1%	-11.8%
Cc1ccccc1C(=O)N1Cc2cnnn2-c2ccccc2C1C#N (stereo unspecified)	x	x	-21.6	-14.1%[8.37 µM]	-14.0%
CN(C)CCCn1c(=S)[nH]c2ccccc2c1=O	-30.5%	-0.1%	16.5	-3.2%	-9.0%
COC(=O)C1CCN(Cc2ccc3c(c2)CN(C(=O)c2sc(C)nc2C)CCO3)CC1	x	x	x	x	-7.6%
CCCc1ccc(C2Sc3ccccc3NC3=C2C(=O)c2ccccc23)cc1 (stereo unspecified)	x	19.3%	-92.6*	x	-9.4%
CCOc1ccc(-c2nnc(Nc3ccc(OC)c(C(=O)N4CCCCC4)c3)c3ccccc23)cc1	94.5%	-8.4%	-23.4	14.1µM*	-10.7%
Cc1[nH]c2ccccc2c1C(c1ccccn1)N1CCCC1 (stereo unspecified)	-27.5%	5.7%	-38.6	-8.6%	-8.3%
CCN(CC1CCCO1)C(=O)c1cc(COc2ccc(F)cc2F)on1 (stereo unspecified)	-13.2%	-0.6%	-8.2	x	12.9%
Cc1cc(C(=O)CSc2nnc(-c3cccs3)n2Cc2ccccc2)c(C)n1C	30.3%	-5.0%	-38.4	u	-5.7%
CC1CCN(S(=O)(=O)c2cccc(C(=O)Nc3nncs3)c2)CC1	0.1%	-8.8%	9.2	12.2%	-5.8%
Cc1ccc(Cl)cc1N1CCN(S(=O)(=O)c2ccc3c(c2)NC(=O)C(C)C(=O)N3)CC1 (stereo unspecified)	11.2µM*	-5.1%	-25.9	-27.9%	u
CCN(CC(=O)Nc1c(C(=O)OC)[nH]c2ccc(C)cc12)c1ccc2c(c1)OCO2	9.4%	-13.3%	-5.4	8.91µM*	-24.8%
CCCCC[C@@H](/C=C/C1C(=O)C=C[C@H]1C/C=C\CCCC(=O)OC)OC(C)=O (stereo partly specified)	x	x	1.6	-9.3%[8.37 µM]	28.2µM*
O=C1C2=C(Nc3ccccc3SC2c2ccc(Cl)c(Cl)c2)c2ccccc21 (stereo unspecified)	x	-5.8%	-99.8*	x	0.6%
COc1cc2c(c(OC)c1O)-c1ccc(OC)c(=O)cc1C(NC(=O)C(F)(F)F)CC2 (stereo unspecified)	x	x	-90.3*	-10.3%	-9.9%
COc1cc(C(=O)Nc2ccc(C(F)(F)F)cc2)ccc1OCC(=O)N1CCOCC1	101.1%	-17.2%	-4.8	-16.1%	7.0%
Cc1noc(C)c1-c1nc(CS(=O)(=O)c2ccccc2)no1	-8.6%	-2.3%	-83.6*	23.7%	16.3%
CN1CCN(C(=O)CCN2C(=O)/C(=C\c3ccc(Cl)cc3)SC2=S)CC1	-6.5%	-12.1%	x	7.8%	-18.7%
CN(Cc1ccccc1)C(c1ccnc2ccccc12)c1nnnn1-c1ccc2c(c1)OCCO2 (stereo unspecified)	x	x	-22.6	x	-16.6%
Cn1nc(-c2ccc(C(=O)Nc3cccc(C(F)(F)F)c3)cc2)c2ccccc2c1=O	x	22.8%	-13.2	x	22.4µM*
C#CCNC(=O)C[C@@H]1C[C@@]2(C(=O)OC)CCCCC=C2N(Cc2cccc3ccccc23)C1=O	x	x	1.8	x	-24.2%
